Consider 40 compounds from PubChem BioAssay.

Values without a mark were called inactive.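 The calls were made as follows: active = RAM network inhibition above 8.4% in each of two replicates, 3 SD over the compound average; inconclusive = above 8.4% inhibition in only one replicate; inactive = 8.4% inhibition or less in each replicate.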

The assay in a line: RAM signaling pathway blockade in yeast – S. cerevisiae, Pdr1DBD-CYC8 efflux-inhibited sensitized strain, primary screen (AID 1298).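 Also: 0% = DMSO untreated cells without growth and 100% = 10 µM 1-NA-PP1 full growth; higher means more yeast growth rescued from 5-FOA killing.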 Particulars: S. cerevisiae cbk1-as DSE1-URA3 strain, 5-FOA growth OD615, 2 d; at 50 µM; active compounds read high.
As to `COC(=O)c1ccsc1NC(=O)c1ccc(Cl)s1`, the RAM network inhibition is 5.89%.

Consider `COC(=O)C1C(=O)c2c([nH]c(C(=O)OC3CCCCC3)c2C)CC1C` (stereo not given), for which the RAM network inhibition was 2.04%.

Consider `Cc1cc(-c2nnco2)c(C)n1-c1ccc(F)cc1`, for which the RAM network inhibition is 4.69%.

Regarding `O=C1CCCCC(=O)N(c2ccccc2)c2ccccc21`, the RAM network inhibition was 5.34%.

As to `CCOC(=O)N1CCN(C(=O)Cn2ncc3c2-c2ccccc2OC3)CC1`, the RAM network inhibition is -1.43%.

Turning to `COCc1cc(C)nc2sc3c(=O)n(Cc4ccco4)nnc3c12`, the RAM network inhibition is 4.8%.

Take `O=C1c2ccccc2C(=O)N1CCCc1nc2ccccc2c(=O)n1Cc1ccco1`: the RAM network inhibition is 7.66%.

Turning to `CS(=O)(=O)c1ccc2nc(NC(=O)C3CCCCC3)sc2c1`, the RAM network inhibition is 0.41%.

Take `CC(=O)Oc1cccc(N2C(=O)C3CC=C(Cl)CC3C2=O)c1` (stereo not given): the RAM network inhibition is 1.87%.

Regarding `Cc1cccc(-n2ncc3c(N4CCC(C)CC4)ncnc32)c1`, the RAM network inhibition is 1.32%.

For `CCOc1ccc(C2c3c(oc4ccccc4c3=O)C(=O)N2c2ccc(C)cn2)cc1OC` (stereo not given), the RAM network inhibition is 4.03%.

On to `COc1ccc(N2C(=O)C(CC(=O)O)S/C2=C\C(C)=O)cc1` (stereo not given), for which the RAM network inhibition is 3.43%.

For the compound `Cn1c(Cn2c(=O)sc3ccccc32)nnc1SCC(=O)NCc1ccccc1`, the RAM network inhibition was 4.44%.

`O=C(CCNS(=O)(=O)c1cccc2nonc12)NCc1cccs1`: the RAM network inhibition is 1.92%.

For `O=C(CN(Cc1ccc(F)cc1)S(=O)(=O)c1ccccc1)N1CCCCC1`, the RAM network inhibition is 4.25%.

On to `O=C1C2C(c3ccccc3)C=CC(c3ccccc3)C2C(=O)N1CCO` (stereo not given), for which the RAM network inhibition is 4.03%.

As for `COC(=O)c1cn(NC(=O)c2ccc3c(c2)OCO3)c(=O)c2ccccc12`, the RAM network inhibition is 6.69%.

In the case of `CCCCS(=O)CC(CS(=O)CCCC)OC(=O)c1ccccc1` (stereo not given), the RAM network inhibition is 2.4%.

With `Cc1ccc(-n2c3c(cc(C(=O)N4CCN(C)CC4)c2=O)C(=O)CC(C)(C)C3)cc1`, the RAM network inhibition was 2.1%.

For the compound `CC(C)CCn1c(SCC(N)=O)nc2c1c(=O)n(C)c(=O)n2C`, the RAM network inhibition was 2%.

Turning to `CCOc1ccc(C(=O)NCc2ccncc2)cc1OCC`, the RAM network inhibition is 0.83%.

For `COc1cc(OC)nc(NC(=O)C(C)C)n1`, the RAM network inhibition was 4.06%.

As for `COc1ccc(NC(=O)c2c(NC(=O)CNCc3ccco3)sc3c2CCC3)c(OC)c1`, the RAM network inhibition is 5.28%.

In the case of `CC(=O)Nc1ccc(S(=O)(=O)N2CCN(c3ccc(C)c(Cl)c3)CC2)cc1`, the RAM network inhibition is 1.14%.

For the compound `Cn1c(Cn2c(=O)sc3ccccc32)nnc1SCC(=O)NCCc1ccccc1`, the RAM network inhibition was 3.42%.

With `CCOCCn1c(COc2ccccc2)nc2ccccc21`, the RAM network inhibition was 6.89%.

`COc1ccc(COC(=O)C2=C(C)NC(=O)NC2c2ccc(O)c(OC)c2)cc1` (stereo not given): the RAM network inhibition was 1.52%.

As for `CCCOc1ccc(C2c3c(oc4cc(C)c(C)cc4c3=O)C(=O)N2CCCN2CCOCC2)cc1` (stereo not given), the RAM network inhibition is 0.73%.

Consider `CCCCOC(=O)Nc1ccc(S(=O)(=O)Nc2cc(C)nc(C)n2)cc1`, for which the RAM network inhibition was 6.71%.

With `O=S(=O)(NCCO)c1cccc2cccnc12`, the RAM network inhibition was -0.64%.

`CC(C)(C)C1(C)OC(C(N)=O)C(C(N)=O)O1` (stereo not given): the RAM network inhibition was 1.14%.

Regarding `COc1ccc(-c2cn3c(C)c(C(=O)N4CCN(c5ccccc5)CC4)sc3n2)cc1`, the RAM network inhibition is 0.88%.

Consider `Cc1ccccc1OCC(O)Cn1c(NCCN(C)C)nc2c1c(=O)n(C)c(=O)n2C` (stereo not given), for which the RAM network inhibition is 1.15%.

In the case of `CCNc1nc(NCC)nc(-n2nc(C)cc2C)n1`, the RAM network inhibition was 0.75%.

Turning to `Cc1nc2scc(-c3cccs3)c2c(=O)o1`, the RAM network inhibition was 3.15%.

`CC1COC2C(O1)N(S(C)(=O)=O)CCN2S(C)(=O)=O` (stereo not given): the RAM network inhibition was 2.6%.

Regarding `O=C(NCCN1C(=O)C2C3C=CC(C3)C2C1=O)NCc1ccccc1` (stereo not given), the RAM network inhibition is 1.83%.

Take `COC(=O)Cn1c(CCC(=O)O)ccc1-c1ccccc1`: the RAM network inhibition was 10.9%.

Take `COC(=O)C1C2C=CC3(CN(c4ccc(Cl)c(F)c4)C(=O)C13)O2` (stereo not given): the RAM network inhibition is 2.93%.

Take `Cc1cnn(-c2ccc3nnc(-c4ccc(Br)cc4)n3n2)c1`: the RAM network inhibition was 3.52%.
